# Compound activity from PubChem.
# PP5 inh – PP5 phosphatase inhibitors, primary screen, biochemical, fluorescence | Serine/threonine-protein phosphatase 5 (Homo sapiens), P53041 | purified PP5c, OMFP substrate fluorescence | inhibition, % at 6.7 µM | 320,000 compounds, 0.18% hits;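 active = inhibition above the campaign's mean inhibition across all tested compounds plus 3 SD, cut at about 9.5% in these data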
# PP1 inh – PP1-alpha phosphatase inhibitors, primary screen, counter-screen for PP5 inhibitor project, biochemical, fluorescence, OMFP substrate, single point | 320,000 compounds, 0.9% hits | purified PP1alpha | inhibition, % at 6.7 µM | Serine/threonine-protein phosphatase PP1-alpha catalytic subunit (Homo sapiens), P62136;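 active = inhibition above the mean inhibition of all tested compounds plus 3 SD, computed separately for each screening campaign, cut at about 15% in these data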
# Target sequence (P62136 whole entry, looked up): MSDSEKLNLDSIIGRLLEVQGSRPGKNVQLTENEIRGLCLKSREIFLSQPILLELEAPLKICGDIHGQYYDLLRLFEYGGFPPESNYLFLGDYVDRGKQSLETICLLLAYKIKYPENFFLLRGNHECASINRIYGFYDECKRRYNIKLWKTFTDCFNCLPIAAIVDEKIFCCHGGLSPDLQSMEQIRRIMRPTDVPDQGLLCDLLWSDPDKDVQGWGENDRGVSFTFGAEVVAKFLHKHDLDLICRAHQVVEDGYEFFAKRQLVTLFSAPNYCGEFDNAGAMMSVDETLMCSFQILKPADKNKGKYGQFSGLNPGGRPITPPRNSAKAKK
# ATG4B inhibitor – ATG4B protease inhibitors, primary screen, biochemical, fluorescence, uHTS; Cysteine protease ATG4B (Homo sapiens), Q9Y4P1; inhibition, % at 8.33 µM; ATG4B cleavage of LC3-PLA2, NBD-HPC fluorescence, 1 h; 340,000 compounds, 0.51% hits; AID 504462, 2011; in the data active = inhibition above about 40%
# H9c2 protect – cardioprotection against H2O2-induced cell death, primary screen, uHTS, H9c2 cells, ATPLite luminescence; H9c2 cardiomyocytes, H2O2 injury protection, 2 h; protection from H2O2 cell death, % at 20 µM; 360,000 compounds, 0.63% hits;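 active = compounds giving at least 50% protection of heart cells from peroxide-induced death in the single-dose screen, raw or plate-pattern-corrected value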
# Hits are given with their value; – = inactive; · = no result given. Most compounds without a hit are left out; they make up all but 1.9% or so of the library.
SMILES,PP5 inh,PP1 inh,ATG4B inhibitor,H9c2 protect
COc1ccccc1CNC(=O)/C(C#N)=C/c1ccc(OC)c(OC)c1OC,–,–,–,–
COC(=O)c1sc2ccccc2c1NC(=O)c1ccc(S(=O)(=O)N2CC(C)CC(C)C2)cc1 (centres undefined),–,–,–,–
CCOC(=O)Cc1csc(NC(=O)c2ccc(C)cc2)n1,–,–,–,–
Cc1cccc(NC(=S)N(Cc2ccc(Br)cc2)Cc2ccc(C(=O)O)cc2)c1,–,–,–,–
Cc1ccc(-c2nn3c(C)nnc3c3ccccc23)cc1S(=O)(=O)NC(C)c1ccccc1 (centres undefined),–,–,–,91
CCCC(c1nnnn1CS(=O)(=O)c1ccc(C)cc1)N1CCC(C(N)=O)CC1 (centres undefined),–,–,–,–
CCOC(=O)C1=C(COC(=O)/C=C/c2ccc(F)cc2)NC(=O)NC1C (centres undefined),·,·,·,45.2
COc1cc(OC)cc(C(=O)NNC(=O)c2ccccn2)c1,–,–,–,51
CCOc1ccc(S(=O)(=O)Nc2cccc(-c3ccc(N4CCCCCC4)nn3)c2)cc1,–,–,–,–
CCC(=O)N1CCc2cc(S(=O)(=O)N3CCCCCC3)ccc21,–,–,–,–
COc1ccc(S(=O)(=O)N2Cc3ccccc3CC2C(=O)Nc2ccc(O)cc2)cc1OC (centres undefined),–,–,–,58.5
Cc1ccc2[nH]c(=O)c(C3C(C#N)=C(N)Oc4c3ccc3cccnc43)cc2c1 (centres undefined),–,–,–,64.4
CN1C(=O)Cc2cc(S(=O)(=O)Nc3ccc(Cl)cc3)ccc21,–,–,–,–
CCN1CCN(c2nc(-c3cccnc3)nc3ccccc23)CC1,–,–,–,–
Cc1ccc(-c2nn3c(C)nnc3c3ccccc23)cc1S(=O)(=O)NCCO,–,–,–,–
Nc1ncnc(N)c1N=Nc1ccccc1,·,·,–,–
CN(C)c1ccc(Cl)c(NC(N)=S)c1,·,·,·,–
Nc1ccccc1O,–,–,–,–
CCOC(=O)C1=C(COC(=O)c2cc(OC)c(OC)c(OC)c2)NC(=O)NC1C (centres undefined),–,–,–,59.5
Cc1cc(NC(=O)CSc2nnc(-c3c[nH]c4ccccc34)n2-c2ccc(Cl)cc2)no1,–,15.4,–,–
CCCc1[nH]n(-c2nc3ccccc3s2)c(=O)c1C=NCCCN(CC)CC,–,15.7,–,–
COc1cc(/C=C/C(=O)CC(=O)/C=C/c2ccc(O)c(OC)c2)ccc1O,–,–,49,75
O=C(COc1cccc2c1CCNC2=O)Nc1ccc(F)cc1,·,·,–,51
O=C(CNCC1CCCO1)Nc1ccccc1N1CCOCC1 (centres undefined),–,–,–,–
Cc1sc2nc(CSCC(=O)N(C)c3ccccc3)[nH]c(=O)c2c1C,–,–,–,66
SMILES,PP5 inh,PP1 inh,ATG4B inhibitor,H9c2 protect
Oc1[nH]c(=S)sc1/C=C1\C(c2ccccc2)=Nc2ccccc21,–,–,99.4,–
CCOCCCNC(=O)c1ccc2nc(-c3ccc(OC)c(OC)c3)c(-c3ccc(OC)c(OC)c3)nc2c1,–,–,–,50
N#C/C(=C\c1ccc(O)c(O)c1)C(=O)N1CCc2ccccc21,–,–,–,77.4
C=CCn1c(SCC(C)=O)nc2scc(-c3ccco3)c2c1=O,–,15,–,–
O=C(NC1CCCCC1)C(c1ccc2ncccc2c1)N(Cc1cccs1)C(=O)c1cccs1 (centres undefined),–,–,–,51
Cn1c(/C=N/NC(=O)c2ccccc2)nc2ccccc21,–,–,–,65
CCn1c(O)c(/C=N/N=C/c2ccccc2)c2ccc(C3=NNC(=O)CC3)cc21,–,–,–,75.9
Brc1ccc(CSc2nnc(-c3ccccn3)n2Cc2ccco2)cc1,–,–,50,–
N#Cc1ccc(OCC(=O)OCC(=O)c2ccc[nH]2)cc1,·,·,–,–
CCCN1C(=O)c2[nH]nc(-c3cc(Cl)c(C)cc3O)c2C1c1ccc(O)c(OC)c1 (centres undefined),–,–,–,–
COc1cc(-c2cc(-c3ccc(O)cc3)nc(N)c2C#N)ccc1O,–,–,–,49.5
CCCCCCCCCCCCN1[C@@H](CC(=O)O)c2cc(F)ccc2S1(=O)=O,–,16,–,–
CC(/C=C1\SC(=Nc2cccnc2)NC1=O)=C\c1ccccc1,–,–,–,–
CC(=O)c1ccc(NC(=O)COC(=O)c2ccc(F)cc2F)cc1,–,–,–,–
O=c1cc(-c2cccc(Br)c2)nc(-c2ccccc2F)o1,–,–,45.8,–
CCN(CC)c1ncnc2c1ncn2[C@H]1CN(Cc2ccccc2)C[C@@H](CO)O1,·,·,·,–
O=C(c1cc2nc(-c3ccccc3)cc(-c3ccccc3)n2n1)N1CCN(C(=O)c2ccco2)CC1,–,–,–,104
NC(=S)n1[nH]c(-c2ccc([N+](=O)[O-])cc2)c(N=Nc2ccc(O)cc2)c1=O,–,17.0,–,–
OC(c1ccccc1)(c1nc(/C=C/c2ccc(C(F)(F)F)cc2)cs1)C(F)(F)F (centres undefined),·,·,·,–
CCCC(=O)N(c1ccc2oc(=O)sc2c1)S(=O)(=O)c1ccccc1,–,–,–,56.5
COc1ccc(NC(=O)NNC(=O)CCc2ccc(O)c(O)c2)cc1OC,–,–,–,–
Cc1nc2ccccc2c(=O)n1/N=C/c1ccc(O)c(O)c1O,–,–,–,–
Cc1nnc(SCC(=O)NNC(=O)c2ccccc2)n1N,–,–,–,–
O=C(COC(=O)c1cc(Cl)cc(Cl)c1)NCc1ccco1,·,·,–,–
O=C(NCc1ccccc1F)C1CCCN1C(=O)Nc1ccccc1 (centres undefined),–,–,–,–
SMILES,PP5 inh,PP1 inh,ATG4B inhibitor,H9c2 protect
COc1cc(C(=O)N/N=C(\C)c2ccccn2)cc(OC)c1OC,–,–,–,58.5
Cc1cc(O)c(-c2n[nH]c3c2C(c2cccc(O)c2)N(Cc2cccnc2)C3=O)cc1Cl (centres undefined),–,17,–,–
CCCn1nc(C(=O)Nc2nc(-c3ccccn3)cs2)c2ccccc2c1=O,–,–,–,86
O=c1c2c(nc3cc(-c4ccccc4Cl)[nH]n13)CCS2,–,17,–,–
COc1cc(O)c2c(=O)c(-c3ccc(O[C@@H]4O[C@H](CO)[C@@H](O)[C@H](O)[C@H]4O)cc3)coc2c1,·,·,–,–
Cc1cc(C)c(C)c(S(=O)(=O)N2CCN(C(=O)c3ccccn3)CC2)c1C,–,–,–,–
O=C1CCC([N+](=O)[O-])C(C2CC=CCC2)N1 (centres undefined),–,–,–,–
CCOc1ccccc1NC(=O)CN1CCCCCC1,–,–,–,–
N#CC1=C(N)Oc2c(ccc3cccnc23)C1c1ccccc1 (centres undefined),–,–,–,58.1
CC(NC(=S)NCc1ccc(F)cc1)C12CC3CC(CC(C3)C1)C2 (centres undefined),–,–,–,–
